Hits are enriched below; roughly 3.5% of the tested compounds scored in any of these assays.
Rv3671c protease – Rv3671c (M. tuberculosis) protease inhibition. P9WHR9. inhibition, % at 5.96 µM. hit rate 0.048% among 320,000. AID 2606; in the data active means inhibition above about 38%;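 further: extracellular domain of Rv3671c used as enzyme; 0% = enzyme with DMSO and 100% = no enzyme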
Target sequence (P9WHR9 whole entry, looked up, the tested form may be a part): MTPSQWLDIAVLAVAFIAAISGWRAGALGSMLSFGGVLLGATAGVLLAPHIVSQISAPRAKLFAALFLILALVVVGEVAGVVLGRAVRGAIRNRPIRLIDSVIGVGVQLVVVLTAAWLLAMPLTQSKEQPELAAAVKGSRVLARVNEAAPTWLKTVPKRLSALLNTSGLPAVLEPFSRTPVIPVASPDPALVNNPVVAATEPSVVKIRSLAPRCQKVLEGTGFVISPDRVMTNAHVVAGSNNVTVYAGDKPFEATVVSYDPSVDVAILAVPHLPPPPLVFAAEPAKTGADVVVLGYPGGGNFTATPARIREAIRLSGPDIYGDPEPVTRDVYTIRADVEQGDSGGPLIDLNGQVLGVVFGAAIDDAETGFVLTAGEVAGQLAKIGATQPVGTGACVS
Mtb bLac sens – beta-lactam sensitization of Mtb H37Rv; M. tuberculosis H37Rv growth with meropenem, percent inhibition; inhibition, % at 25 µM; hit rate 0.27% among 330,000; call rule not given here;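 further: growth measured after seven days incubation then overnight dye step; 0% = bacteria only wells and 100% = bacteria with antibiotic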
GDH-TPI counter-1 – inhibits GDH-TPI coupling enzymes, artifact for Mtb FBA screen. inhibition, % at 4.8 µM. AID 588335. GDH-TPI coupled enzyme counterscreen, NADH absorbance. hit rate 1.2% among 360,000; in the data active means inhibition above about 30%;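 further: 0% = DMSO wells and 100% = wells lacking the enzyme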
UGM FP inh – inhibitors of M. tuberculosis UDP-galactopyranose mutase | inhibition, % at 10 µM | purified UGM, fluorescence polarization probe displacement | hit rate 0.06% among 320,000 | P9WIQ1 | AID 504406; in the data active means inhibition above about 10%, passing the limit was not always enough
FBA Mtb inh – Mtb fructose-bisphosphate aldolase inhibition | P9WQA3 | purified M. tuberculosis FBA, fluorescence read-out | inhibition, % at 1 µM | hit rate 2.3% among 360,000 | AID 588726;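 further: 0% = vehicle and 100% = reference inhibitor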
Mtb FBA confirm – Mtb FBA inhibition, confirmed. shares compounds with FBA Mtb inh. purified M. tuberculosis FBA, fluorescence read-out. inhibition, % at 1 µM. hit rate 78% among 5,600;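 further: 0% = vehicle wells and 100% = reference inhibitor wells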
GDH-TPI counter-2 – GDH-TPI inhibition counter-screen for FBA inhibitors. inhibition, % at 1 µM. GDH-TPI coupled enzyme counterscreen, fluorescence. hit rate 81% among 5,600. shares compounds with FBA Mtb inh. AID 652141; in the data active means inhibition above about 10%
Active calls of the source: *; / = not tested or not shown; + = active, no number; ! = repeats disagree. Unless noted, no stated cut-off is given here; in the data, active means inhibition above about 27%; inactive means the rest.

SMILES	Rv3671c protease	Mtb bLac sens	GDH-TPI counter-1	UGM FP inh	FBA Mtb inh	Mtb FBA confirm	GDH-TPI counter-2
O=C(O)CCN1C(=O)c2ccc(NC(=O)Cc3ccc(Cl)cc3)cc2C1=O	-2	-1	6	3	31*	167*	154*
Cc1ccccc1OC(C)C(=O)NCc1cccnc1 (stereo not given)	1	-3	-3	-3	0	/	/
CC(=O)Nc1ccc(-c2cn3cc(C)ccc3n2)cc1	4	-1	15	0	74*	+	145*
COCCCNc1ccn2nc(-c3cccc(Cl)c3)cc2n1	/	/	0	/	35*	9	-2
CCOC(=O)COc1c(OC)cc(Cl)cc1C1Nc2ccccc2C(=O)N1c1ccc(F)cc1 (stereo not given)	2	4	9	-1	33*	24	12*
COc1ccc(C(=O)N/N=C/c2cc3ccccc3[nH]c2=O)cc1	21	12	50*	1	40*	126*	106*
CCC(C)(C)NC(=O)C(c1ccncc1)N(C(=O)c1sc(C)nc1C)c1ccc(C)cc1 (stereo not given)	-7	3	-3	1	0	/	/
COc1ccc(C2Nc3ccccc3C(=O)N2NS(C)(=O)=O)c(OC)c1 (stereo not given)	1	-2	4	1	28*	12	1
CCOC(=O)c1cnc2c(C(=O)OCC)cnn2c1N	4	0	-8	0	6	/	/
OC1c2c(F)cccc2N=C2CCCCN21 (stereo not given)	/	/	-1	/	38*	176*	162*
CCCCn1c(N)c(N(CCOC)C(=O)c2cc(Cl)nc3ccccc23)c(=O)[nH]c1=O	8	-5	10	0	2	/	/
COc1cc(C2N(C)C(=O)c3ccccc3N2C)ccc1O (stereo not given)	0	-4	0	2	76*	-5	-7
COc1cc2c(OC)cccc2cc1C(=O)O	4	7	11	1	65*	+	+
Cc1ccccc1S(=O)(=O)c1cc2ccccc2nc1N	-6	0	9	-1	46*	+	+
CN(C)CCCNc1cc(-c2ccccc2)nc2cc(-c3cccc(F)c3)nn12	2	100	-1	0	78*	78*	61*
c1ccc2c(-c3cnc4cccnn34)cncc2c1	/	/	16	/	40*	188*	106*
CCN(CC)CCN1C(=O)c2ccccc2NC1c1cccc(F)c1 (stereo not given)	-8	1	8	2	51*	27*	21*
CCOc1ccc(S(=O)(=O)N2CCCCC2)cc1NC(=O)Cc1cccs1	8	3	5	2	-2	/	/
COc1ccc(C(=O)CSc2nc3ccc([N+](=O)[O-])cc3[nH]2)cc1	-40	-4	2	-1	-4	/	/
CCOP(=O)(OCC)c1nc(-c2ccc(Cl)cc2)oc1NCc1ccccc1	4	-2	14	-1	79*	80*	102*
CCOC(=O)C1CCN(C(=O)CCc2c(C)nc3cc(-c4ccc(OC)cc4OC)nn3c2C)CC1	-3	43	1	-1	50*	100*	68*
O=C(c1ccc(Cl)cc1)N1CCC2(CC1)OCCO2	4	-2	-1	0	2	/	/
O=C(O)/C=C/C(=O)NCc1csc2ccccc12	9	-1	-3	1	5	/	/
Oc1ccc(-c2nc3ccccc3s2)c(O)c1	-15	90	25	1	37*	106*	84*
CC(C)COC(=O)C(C)Nc1n[nH]c(=S)[nH]c1=O (stereo not given)	5	0	11	0	53*	4	-3
SMILES	Rv3671c protease	Mtb bLac sens	GDH-TPI counter-1	UGM FP inh	FBA Mtb inh	Mtb FBA confirm	GDH-TPI counter-2
Cc1cccn2c(=O)c3cc(C(=O)NC4CCCCC4)c(=N)n(CCN4CCOCC4)c3nc12	-4	-8	1	3	67*	43*	41*
COCCCNC(=O)C[C@H]1C[C@H](C(=O)N2CCCCC2)[C@@]2(C)c3[nH]c4cc(-c5ccco5)ccc4c3CCN2C1=O	/	/	-1	/	27*	68*	52*
Cc1ccc(C(=O)N(CC(=O)NC2CCCCC2)c2ccccc2C)s1	-5	7	3	1	2	/	/
COC(=O)C1=C(C)NC(=O)CC1c1cccc(Cl)c1Cl (stereo not given)	-3	-2	6	2	-1	/	/
CCOc1ccc(-c2cc(C(=O)NCCCN3CCOCC3)c3ccccc3n2)cc1	-4	-8	25	-3	35*	116*	88*
COc1ccc(C(CNC(=O)Cc2c(F)cccc2Cl)N2CCCCC2)cc1 (stereo not given)	0	-6	-1	-2	-2	/	/
O=S(=O)(Cc1ccccc1)Nc1ccccc1	-3	3	5	-1	-1	/	/
COc1ccc(/C=C/c2nc(C#N)c(NCCN(C)C)o2)cc1OC	-1	0	28	-2	15	/	/
CSc1nc2nc(C)cc(-c3ccccc3)n2n1	-2	-17	9	7	25	/	/
N#Cc1c(NCCCO)nc(NCc2ccccc2)c2c1CCN(Cc1ccccc1)C2	-3	31	8	0	32*	116*	108*
COc1ccc2oc(=O)c(C(=O)NCc3ccco3)cc2c1	4	7	20	-1	65*	-2	-5
Cc1c(OC(C)C(=O)NCc2cccnc2)ccc2c3c(c(=O)oc12)CCCC3 (stereo not given)	1	99	7	-2	61*	+	+
CCN(CC(=O)Nc1ccccc1C(F)(F)F)C(=O)CCc1c(C)[nH]c(=O)c(C#N)c1C	3	1	11	1	1	/	/
O=C(Nc1ccc2oc(-c3ccccc3F)nc2c1)c1ccccc1F	-8	0	2	3	3	/	/
COc1ccc(S(=O)(=O)Nc2nc3ccccc3nc2Nc2cccc(C(=O)O)c2)cc1	-6	0	38*	5	32*	+	+
COc1ccc(C2=NN(C(=O)c3ccccc3)C(c3ccc(OC)c(OC)c3)C2)c(OC(C)=O)c1 (stereo not given)	2	-1	9	-1	0	/	/
CC(C)(C)c1ccc(C(=O)Nc2cccc(S(=O)(=O)NC3=NCCC3)c2)cc1	0	5	0	-2	-2	/	/
COc1c(Cl)cc(C(=O)Nc2cccnc2)cc1Cl	/	/	6	/	-2	/	/
CC1=CC(=O)C(C(C)C)=C/C1=N\OC(=O)c1cccc2nc(C)oc12	-6	5	9	-1	32*	69*	59*
